Source: PMC10726135, “HNF4α isoforms regulate the circadian balance between carbohydrate and lipid metabolism in the liver”
Over roughly 18,000 sequences, “log2 normalized intensity” has its median near 0.39; the highest 2% begin near 6.6. The full list was thinned out, with the highest values kept by preference.

The sequences below were run against T1, HNF4alpha2 (COS-7 nuclear extract) (Homo sapiens, UniProt P41235 1-474) (assay: protein-binding microarray; COS-7 nuclear extract on double-stranded Agilent 4x180k PBM; binding buffer, salt, pH and temperature not given in the material; high values mean tight binding). Details: chain copies: 2; label: 3' end of strand 1 on the slide; dsDNA, one strand shown.
T1 sequence: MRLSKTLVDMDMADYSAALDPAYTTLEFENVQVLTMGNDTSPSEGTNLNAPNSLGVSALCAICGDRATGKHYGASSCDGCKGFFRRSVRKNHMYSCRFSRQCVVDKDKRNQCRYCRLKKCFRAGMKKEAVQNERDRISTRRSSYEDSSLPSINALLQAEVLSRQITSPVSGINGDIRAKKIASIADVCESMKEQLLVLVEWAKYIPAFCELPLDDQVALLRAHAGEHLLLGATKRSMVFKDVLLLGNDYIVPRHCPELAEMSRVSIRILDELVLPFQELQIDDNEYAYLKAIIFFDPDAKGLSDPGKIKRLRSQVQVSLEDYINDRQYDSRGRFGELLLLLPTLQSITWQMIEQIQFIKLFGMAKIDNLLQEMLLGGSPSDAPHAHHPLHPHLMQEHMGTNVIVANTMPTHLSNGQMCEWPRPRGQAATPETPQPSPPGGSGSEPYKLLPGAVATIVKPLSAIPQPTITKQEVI
Outline: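 Binding signal is the background-corrected, normalized gProcessedSignal calculated by Agilent software. It was measured by applying nuclear extracts of COS-7 cells transiently transfected with a human HNF4α isoform expression vector to a custom Agilent SurePrint G3 4x180k array of ~44,000 double-stranded ~60-nt test sequences in quadruplicate, then imaging bound HNF4α on an Agilent G2565CA scanner at 2-µm resolution.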

Sequence | binding signal [log2 normalized intensity]
ATGTTGGGCAACTACCTCAAAGTTTTGTTAGCCTAGGGAGATTAGAGTATCGGTCGA | 0.0615
CCTGTCCAAAGGTCATCTGTCACTCTAGATGCCTAGGGAGATTAGAGTATCGGTCGA | 5.47
TTAGCAGATAAATCTAGGCCTAGGCATTGAGCCTAGGGAGATTAGAGTATCGGTCGA | -0.468
CAGCCTTTGGACTTTGAACTGCAACATCAGGCCTAGGGAGATTAGAGTATCGGTCGA | 8.26
ACTTCTGTCTCCAGAAATCAACCTTTGATCGCCTAGGGAGATTAGAGTATCGGTCGA | 7.84
TCTGCAGACATGGACTCTGGGATCTCAGGGGCCTAGGGAGATTAGAGTATCGGTCGA | 1.24
CTCTCGGGCCAGCTGTACAAATAAAGGATGGCCTAGGGAGATTAGAGTATCGGTCGA | -0.146
ATAGTTGACCCTTGAACAATGTGGGGGTCGGCCTAGGGAGATTAGAGTATCGGTCGA | 3.7
CAGTTTGGACTTTGATCCTGATGACTGCAGGCCTAGGGAGATTAGAGTATCGGTCGA | 7.49
CTGGACTTTCCTTTGTTGGGAGACTTTTTAGCCTAGGGAGATTAGAGTATCGGTCGA | 1.63
AGCAGGCAGAGGTCAATGTCCACACCCCAGGCCTAGGGAGATTAGAGTATCGGTCGA | 4.6
GAGTAGGTTCTCAGCTGACATTGGTGGAATGCCTAGGGAGATTAGAGTATCGGTCGA | 1.36
CCTTTTTGGAATGTGTTTGCATGACTCATAGCCTAGGGAGATTAGAGTATCGGTCGA | 1.77
GCGGCTTCAGAGGCCAGCAGTGCTTTTCCCGCCTAGGGAGATTAGAGTATCGGTCGA | -0.963
TTGCCCACCAATGATCAAAGGTTAGTCTTAGCCTAGGGAGATTAGAGTATCGGTCGA | 3.63
GTGGTCCTAAGACTGACCTTTGATCATTTGGCCTAGGGAGATTAGAGTATCGGTCGA | 8.56
CACATTCCTAGACCTTTGACCTTTATACCTGCCTAGGGAGATTAGAGTATCGGTCGA | 7.82
TGGGGTCTCGCTGCTTCGGCCTTTGACCTCGCCTAGGGAGATTAGAGTATCGGTCGA | 7.94
TGGTGCTATCTTTGCTCACTGTAACCTTTGGCCTAGGGAGATTAGAGTATCGGTCGA | 3.78
AAAGGCGTTTGCTCCCATCCCCCCAAAGGCGCCTAGGGAGATTAGAGTATCGGTCGA | 4.99
CCTTGGCTGTGTGACTCACCTTTGCTCTGAGCCTAGGGAGATTAGAGTATCGGTCGA | 3.71
TGAGAATCTGACCTTTGGTTAACTTCTTAAGCCTAGGGAGATTAGAGTATCGGTCGA | 4.02

Sequence | binding signal [log2 normalized intensity]
ATATTTTCTTTGTGCTATTTTTGGCTTGGTGCCTAGGGAGATTAGAGTATCGGTCGA | 2.13
GAGGACTTTGGCCTTTTGTGAGATATGGACGCCTAGGGAGATTAGAGTATCGGTCGA | 3.45
AGAGCAAGGGTCAAGGGTCATTTGTTTTTAGCCTAGGGAGATTAGAGTATCGGTCGA | 5.91
GTAAACACAGACTTTGGAATCACAATGATAGCCTAGGGAGATTAGAGTATCGGTCGA | 1.97
ATGGTTTGACCCTGCGATAAGTAGATACCAGCCTAGGGAGATTAGAGTATCGGTCGA | 0.964
ACTGAATGTGACCTTTTGGACCACAGAGTGGCCTAGGGAGATTAGAGTATCGGTCGA | 5.39
ACCTTTGCCCTTGACTTTTTGTGGGGGCAGGCCTAGGGAGATTAGAGTATCGGTCGA | 2.38
GGGCCAGCAAGAGGTGACCCCAGGGCAAAGGCCTAGGGAGATTAGAGTATCGGTCGA | 2.92
CGGCTTGCGTCCCCAGGTGAACTCAGTCCTGCCTAGGGAGATTAGAGTATCGGTCGA | 1.21
AGAAGTTGGACTTTGTACATTCCAAATACGGCCTAGGGAGATTAGAGTATCGGTCGA | 6.88
GGAGACCACTGGTGTAAGCTCTGGAGTCCAGCCTAGGGAGATTAGAGTATCGGTCGA | 0.767
CTTTCATACGTTTAACAGTTCCTCCTGGAAGCCTAGGGAGATTAGAGTATCGGTCGA | 1.18
GGTCAAAGGTCAGTTTCTTTAAGACAAGTGGCCTAGGGAGATTAGAGTATCGGTCGA | 5.53
TATCAGCTCTCCGTGGACTTTGCCCCCTACGCCTAGGGAGATTAGAGTATCGGTCGA | 11.1
TTTGCTCACTGTAACCTTTGCCCCCCAAGTGCCTAGGGAGATTAGAGTATCGGTCGA | 8.54
ATGTGGTCAAAACTTTGTTTGAGTTCCAAAGCCTAGGGAGATTAGAGTATCGGTCGA | 1.07
GGACTTCGAATGGTATGCTAGAGTACTTGGGCCTAGGGAGATTAGAGTATCGGTCGA | 1.23
GGAATGACCTTTGATATTTGTGCCTAGTGGGCCTAGGGAGATTAGAGTATCGGTCGA | 4.8
GATCCAAAAGACCCAGGTGTGTTGCAACTTGCCTAGGGAGATTAGAGTATCGGTCGA | 0.84
TTGGACTTTGGTCATCCTTTACTTTCCCAAGCCTAGGGAGATTAGAGTATCGGTCGA | 5.18
GTCCACACATTCCTAGACCTTTGACCTTTAGCCTAGGGAGATTAGAGTATCGGTCGA | 8.13
GGAGTGACCCTGGGAGCAAAGGTCAAGAGTGCCTAGGGAGATTAGAGTATCGGTCGA | 6.55

Sequence | binding signal [log2 normalized intensity]
CTGAGCCTCAGAACCATTTGTGAGGATGGGGCCTAGGGAGATTAGAGTATCGGTCGA | -0.528
TATTCCAGGCACAAGAATGGTCATTCTCTGGCCTAGGGAGATTAGAGTATCGGTCGA | -0.977
TGCCCTTTGCCCTCACTGGTAGAAGGCAGCGCCTAGGGAGATTAGAGTATCGGTCGA | 4.58
CAAGCTTGATCCAGGATCCTTCTTGACCAGGCCTAGGGAGATTAGAGTATCGGTCGA | 0.316
GATCAAAGGTCGGTTTTAGGACAACATGAGGCCTAGGGAGATTAGAGTATCGGTCGA | 4.52
CAGTTTGACCTTTGCATTCTTACCCAAGCCGCCTAGGGAGATTAGAGTATCGGTCGA | 4.4
ATGATTGACAGGTTATTTCAATTACAAAGCGCCTAGGGAGATTAGAGTATCGGTCGA | 1.06
TTGAAGCAGAGTGTCCCATATCACATTTTAGCCTAGGGAGATTAGAGTATCGGTCGA | 0.955
GGCAGGGCCAGATAAAGCAGGTTGTACCTTGCCTAGGGAGATTAGAGTATCGGTCGA | 2.4
CAATCCTGGAGAAGGAGCACCAATGACCTTGCCTAGGGAGATTAGAGTATCGGTCGA | 3.47
ACTTTGGACCTTTGTGTGTGTGTGTGTGTGGCCTAGGGAGATTAGAGTATCGGTCGA | 3.6
CAATAAGGACTTTGGACCGTCTTGTGGATCGCCTAGGGAGATTAGAGTATCGGTCGA | 5.92
TTTGGAATTCCCTGCAAGGACAAAGGTCATGCCTAGGGAGATTAGAGTATCGGTCGA | 6.87
TCTTTGCCCTCTTGGTATCAGCTTTGAGACGCCTAGGGAGATTAGAGTATCGGTCGA | 1.42
TCAGGACTCTAACTGGCTTTAAGAGGAATGGCCTAGGGAGATTAGAGTATCGGTCGA | -0.943
TTAGATCAGAGGTCTAATTCCCAAGGGTATGCCTAGGGAGATTAGAGTATCGGTCGA | -0.435
TCAGAAACAGGAATTCAAAGGTGCAAAGGTGCCTAGGGAGATTAGAGTATCGGTCGA | 2.06
TTCCCTTGTTTACCTTGGTGTTTCTTTGATGCCTAGGGAGATTAGAGTATCGGTCGA | 1.68
CAGTCTAGAATCTGCAGCCCCTTTTGGAATGCCTAGGGAGATTAGAGTATCGGTCGA | 2.02
AGCTCGCTCAGCTGGTTGCCCCTTTGACCCGCCTAGGGAGATTAGAGTATCGGTCGA | 7.89
ACCTTTGTCCTCATTGAGCCCTCCCCTTGTGCCTAGGGAGATTAGAGTATCGGTCGA | 4.33
AAAGAGATTGGACTTTGGCCTGTGAATCCAGCCTAGGGAGATTAGAGTATCGGTCGA | 8.37

Sequence | binding signal [log2 normalized intensity]
AGGGGCTATTTCTGACCTTTGCACCAGAGAGCCTAGGGAGATTAGAGTATCGGTCGA | 6.87
CTTCGTCCTGAGCAGTCCCTTCCCCCCTCCGCCTAGGGAGATTAGAGTATCGGTCGA | 5.36
AGAACCTGCCCATGACCTTTGGACTGTGACGCCTAGGGAGATTAGAGTATCGGTCGA | 9.54
AACCCTTGCACTGCTGGTTTTTGTCAAAGAGCCTAGGGAGATTAGAGTATCGGTCGA | 0.709
AAGCTTCACAAAGGGCTGAGGTTAAAGTCCGCCTAGGGAGATTAGAGTATCGGTCGA | 6.22
GCTCTAGACATCGACCTTTGTGGGCTTCAGGCCTAGGGAGATTAGAGTATCGGTCGA | 2.69
AGTTTGACTCCAAAGGGCTGGAGACTGAGTGCCTAGGGAGATTAGAGTATCGGTCGA | -0.509
GGTATGTTTGTGATATTGTGAAATATATATGCCTAGGGAGATTAGAGTATCGGTCGA | 2.03
AAACTCTGAAGGCAAATTCTTAGAATTGCAGCCTAGGGAGATTAGAGTATCGGTCGA | -0.775
GGCCCAGAGCACAACCTTTGGCCGTGCATGGCCTAGGGAGATTAGAGTATCGGTCGA | 2.45
CAGTTGACCTTTGAACACCACAAGTTTGAAGCCTAGGGAGATTAGAGTATCGGTCGA | 6.31
CTGGCAAAGCCATGAAGCAATTCTGAGCCCGCCTAGGGAGATTAGAGTATCGGTCGA | -0.972
AGCCCCAACCCACTGTTGCCCCTTCCAAAGGCCTAGGGAGATTAGAGTATCGGTCGA | 4.68
ATATTCACTATCTGATCCTTTACAGAGATAGCCTAGGGAGATTAGAGTATCGGTCGA | -0.305
ACTGCATTCCCTTTCTCCTCCCCTCCCCTCGCCTAGGGAGATTAGAGTATCGGTCGA | 4.31
GAGTACTTGGACTTTAACCTTTAGATTACTGCCTAGGGAGATTAGAGTATCGGTCGA | 7.31
TGATAGCCATCTGGTGGACTTTGCTCTGCTGCCTAGGGAGATTAGAGTATCGGTCGA | 7.44
GGACTTGGGACTTTCGAGTTAATGCTGGAGGCCTAGGGAGATTAGAGTATCGGTCGA | 2.54
GAGTGACCTGGTATTGCAAGTATTTCACCCGCCTAGGGAGATTAGAGTATCGGTCGA | 1.57
